High-throughput results: PubChem BioAssay, National Center for Advancing Translational Sciences (NCATS)
Hits are enriched below; roughly 2.1% of the tested compounds scored in any of these assays.
Abeta yeast res: restores growth of yeast expressing A-beta42 peptide. yeast expressing A-beta42, growth rescue, OD600, 48 h; response scale: 0% DMSO, 100% iron-clioquinol control. Potency, µM (series often up to 46.1 µM), usual class: activators. hit rate 0.063% among 410,000. AID 1347071; note: nearly all actives have a fitted effect of over 55% in size
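Yeast growth medium received pinned compounds, then yeast cells expressing toxic A-beta were added; plates incubated at 30 C for 48 hr. Growth read as absorbance at 600 nm, normalized to DMSO and equimolar FeCl3 plus clioquinol controls.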
aSyn rescue: inhibitors of alpha-synuclein toxicity in yeast. Yeast expressing alpha-synuclein, growth rescue, BacTiter-Glo, 24 h. Potency, µM (titrated, usually from 46.1 µM), for the others: at the top dose growth rescue (activation), most hits filed as activators. hit rate 0.14% among 370,000; note: % of control where 0% means no effect; nearly all actives have a fitted effect of over 65% in size
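Galactose-induced alpha-syn yeast (OD600=0.02, raffinose-pregrown) + pinned cpd, 24 hr, 30 deg C; growth by BacTiter-Glo luminescence. Growth restoration scores as activation.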
FUS suppressor: FUS proteinopathy suppression in yeast; S. cerevisiae FUS-expressing, growth rescue, OD600, 24 h; Potency, µM (doses to about 76.6 µM), hits mostly activators; hit rate 0.24% among 390,000; AID 1347120;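 note: plate controls were DMSO vehicle for no effect and reference control for full effect; nearly all actives have a fitted effect of over 55% in size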
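FUS-expressing yeast, raffinose-pregrown, induced in 2% galactose minimal medium at OD 0.005; compounds in a dilution series, 24hr at 30C. Growth restoration read as absorbance at 600 nm. CP55940 positive control, DMSO negative.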
TDP-43 yeast inh: rescues yeast growth from TDP-43 toxicity; TDP-43 expressing yeast growth rescue, BacTiter-Glo, 24 h; Potency, µM (series often up to 46.1 µM), without a hit: top-dose growth rescue (activation), hits mostly activators; hit rate 1.8% among 410,000; note: % of control where 0% means no effect; nearly all actives have a fitted effect of over 50% in size
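Galactose-induced TDP-43 yeast, OD600=0.02, compound pinned; 24 hr, 30 deg C; BacTiter-Glo luminescence for growth. Inhibitors of TDP-43 toxicity read as activators.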
* = called active by the depositor; i = inactive; ? = inconclusive; nt = not tested or not shown. Calls come from the whole dose curve; as a rule, active = well fitted curve in the direction sought with a large enough effect; inconclusive = small, poorly fitted or top-dose-only effect, or another doubt; inactive = no such curve, though single readings can be large; an effect the other way counts as inactive or inconclusive. Potency is the fitted concentration of half-maximal effect.

SMILES	Abeta yeast res	aSyn rescue	FUS suppressor	TDP-43 yeast inh
COc1cccc(NS(=O)(=O)c2ccc(-c3cc(C)no3)s2)c1	i	nt	i	-17%
Cc1nc(NC(=O)/C=C/c2ccccc2)n[nH]1	i	?	i	22µM*
CCCC(O)c1nc2ccccc2n1Cc1ccccc1OC (stereo not drawn)	i	nt	i	1%
Nc1ncc2c(n1)CC(c1ccco1)CC2=O (stereo not drawn)	i	1%	i	14µM*
COc1ccc(/C=N/NC(=O)c2cccnc2)cc1CSc1nc2ccccc2s1	i	0%	nt	13µM*
CCCNC(=O)C1(C)CCCN(C(=O)C2(c3ccc(Cl)cc3)CCCC2)C1 (stereo not drawn)	i	6%	i	35µM*
O=C1CC(c2ccco2)Cc2[nH]c(=O)c(C(=O)Nc3ccccc3)cc21 (stereo not drawn)	nt	0%	nt	nt
O=C(CCc1ccccc1-c1ccccc1CCNC(=O)c1cccc(F)c1)NCc1ccccc1	nt	nt	i	nt
O=S(=O)(c1cccc(C(F)(F)F)c1)N1CCC(Oc2ccc(-n3cnnn3)cc2)CC1	i	nt	i	24%
O=C(CSCc1ccccc1Cl)N1CCN(c2ccc(Cl)cc2)CC1	i	nt	?	16µM*
Cc1ccc(-c2nc(C(=O)Nc3cccc(C#N)c3)c3n2CCCCC3)cc1	i	0%	i	1%
COc1ccc(-c2nc(-c3ccccc3)c(-c3cc([N+](=O)[O-])ccc3C)[nH]2)cc1O	i	18%	i	9%
O=C(N/N=C/c1cc([N+](=O)[O-])ccc1O)C1CCCCC1	i	4µM*	i	10%
Cc1cnc(/C=C/c2ccc(N(C)C)cc2)cn1	nt	0%	nt	nt
COC(=O)[C@]12C[C@H](CC(=O)NCC34CC5CC(CC(C5)C3)C4)C(=O)N(Cc3ccc(Cl)cc3Cl)C1=C[C@H](C1CCCC1)O[C@@H]2C	nt	nt	i	nt
COCCN=c1scc(-c2cc(OC)c(OC)c(OC)c2)n1/N=C/c1c(C)[nH]c2ccccc12	i	-18%	13µM*	22µM*
CCOc1ccc(-c2nc(N)ncc2-c2ccc(Cl)cc2)c(O)c1	i	3%	i	22µM*
CCCCOc1ccc(C2C(=O)N(C3CCCCC3)CC(=O)N2CCCC)cc1 (stereo not drawn)	i	nt	?	0%
COCCNc1nc(-c2cc(-c3ccccc3)on2)cc(C(C)C)n1	i	-12%	i	16µM*
O=C(Nc1ccc(F)cc1)OCc1cn(Cc2ccc(F)cc2)nn1	nt	nt	i	nt
c1ccc2c(c1)OCC(CNc1ncnc3sccc13)O2 (stereo not drawn)	i	12%	i	20µM*
O=C(COC(=O)/C=C/c1ccc(C(F)(F)F)cc1)NC1CC1	i	14%	i	6.3µM*
CN(C)c1ccc(C(=O)Nc2cccc(-c3nc4cccnc4s3)c2)cc1	i	nt	i	2%
C=CCN1C(=O)[C@@H](CC(=O)NCc2ccc(OC)c(OC)c2)[C@]2(C(=O)OC)CCCCC=C12	nt	nt	i	nt
CN(C)c1ccc2c(=O)c3ccccc3oc2n1	i	?	i	16µM*
SMILES	Abeta yeast res	aSyn rescue	FUS suppressor	TDP-43 yeast inh
O=C(O)Cc1ccc(NC(=S)Nc2ccc(Br)cc2Cl)cc1	i	12%	i	35µM*
COc1cccc(C=C(C(C)=O)C(=O)c2ccccc2)c1	i	?	i	11µM*
O=C(Nc1nc2cc3c(cc2s1)OCCO3)C1CCCCC1	i	-27%	i	25µM*
CC(C)n1nnnc1C1(C)CN(S(C)(=O)=O)CC(=O)N1Cc1cccc(C(F)(F)F)c1 (stereo not drawn)	nt	nt	i	nt
Cc1cc(SCC(=O)NCc2ccc(Cl)cc2)nc(=O)[nH]1	i	nt	i	-17%
CCc1cnc2c(c1SCC(=O)Nc1ccc(C(=O)OC)cc1)c(=O)n(C)c(=O)n2C	i	nt	i	13%
CC(=O)Nc1cccc(OCCCOc2cccc([N+](=O)[O-])c2)c1	i	-7%	nt	13µM*
Cc1nnc(SCc2ccccc2Cl)c2cc3occc3n12	i	nt	?	35µM*
CNC(=O)CC1C(=O)N(Cc2ccccc2)C(=S)N1NC(=O)c1cccc(F)c1 (stereo not drawn)	i	-9%	nt	7%
COc1ccc(-c2nn(-c3ccccc3)cc2C2NC(=O)NC(C)=C2C(=O)OC(C)C)cc1Cl (stereo not drawn)	i	4%	i	0%
COc1cccc2c(=O)c3ccoc3n(C)c12	i	10%	i	0%
COc1ccc(-c2csc3ncnc(N4CCN(c5ccc(OC)cc5)CC4)c23)cc1	i	10%	i	11µM*
COc1ccc(-c2csc(C(C)(O)c3cccc(OC)c3)n2)cc1 (stereo not drawn)	i	15%	i	?
CC(C)(O)c1cc2ccc(C#Cc3ccsc3)cc2c(=O)o1	i	1%	i	25µM*
COc1ccccc1C(=O)Nc1cc(Cl)ccc1O	i	-5%	i	5%
CN(C)c1ccc(NC(=S)NCC2CCCO2)cc1 (stereo not drawn)	i	0%	i	8%
COc1ccc(-c2nc(Cn3c(SCc4cccc(F)c4)nc4cccnc43)c(C)o2)cc1	i	nt	?	20µM*
O=S(=O)(NCC(c1cccs1)S(=O)(=O)c1ccccc1)c1ccc(F)c(C(F)(F)F)c1 (stereo not drawn)	i	nt	i	?
